Values without a mark were called inactive.
System: Pseudogymnoascus destructans 20631-21
Experiment: growth activity index (DuctApe, 0 = no growth, 9 = maximal growth) (index 0-9); higher = more fungal growth (less inhibition), active = 0 or less; extreme values may be limits of the assay
Conditions: temperature: 13 °C, YPD
[1] = concentration level (1-4, increasing; Biolog proprietary): 1
[2] = concentration level (1-4, increasing; Biolog proprietary): 2
[3] = concentration level (1-4, increasing; Biolog proprietary): 3
[4] = concentration level (1-4, increasing; Biolog proprietary): 4
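Further: biolog Phenotype Microarray plates PM21–25, OD595 followed daily over 11 days, growth curves converted to index, mean of two independent experiments.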

Row | SMILES | growth activity index [1] | growth activity index [2] | growth activity index [3] | growth activity index [4]
1 | Cc1cc(N)c2ccccc2[n+]1CCCCCCCCCC[n+]1c(C)cc(N)c2ccccc21 [Dequalinium chloride] (Biolog plate: PM23) | 4 | 4.67 | 2 | 1
2 | NNC(=O)c1ccncc1 [Isoniazid] (Biolog plate: PM24) | 5 | 5 | 4 | 0.333
3 | NO [Hydroxylamine] (Biolog plate: PM23) | 4 | 4 | 2.67 | 0 (active)
4 | NC(CO)C(=O)NO (racemic) [DL-Serine hydroxamate] (Biolog plate: PM22) | 4.33 | 4 | 0 (active) | 0 (active)
5 | CN[C@@H]1[C@@H](O[C@H]2O[C@H](CO)[C@@H](N)[C@H](O)[C@H]2O)OC2C[C@@H](N)[C@@H](O[C@H]3[C@H](O)[C@@H](O)[C@H](N)C[C@@H]3N)OC2[C@@H]1O (stereo partly drawn) [Apramycin] (Biolog plate: PM24) | 5 | 4.33 | 7.67 | 4.33
6 | O.O.O.O.O.O.[Cl-].[Cl-].[Mg+2] [Magnesium chloride] (Biolog plate: PM21) | 4 | 4 | 4 | 2.25
7 | [Cl][Pd][Cl] [Palladium(II) Chloride] (Biolog plate: PM25) | 4.33 | 4 | 4.67 | 5

From the supplement of paper PMC6124720
